# Assay results reported in the supplement of paper PMC8728848.
# Shown is part of a subset that was picked to be rich in the strongest signals.
# Assays:
# Test in all cases: glycan array binding signal (z-score within array); higher = stronger binding
# Details in all cases: glycan notation: IUPAC condensed, linker removed
# [1] = biological target: Fuc(a1-2)Gal(b1-3)GalNAc(b1-3)Gal
# Outline: (§1)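 Glycan array data came from 3228 arrays in the Consortium for Functional Glycomics database, and only arrays with an available protein sequence were kept. Glycan names were put into IUPAC-condensed notation, and columns mapping to the same glycan were averaged. The binding signal is a within-array Z-score, averaged across arrays of one protein sequence run at different concentrations or buffers and across linkers. A negative Z-score can be read as non-binding.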
# [2] = biological target: Fuc(a1-2)Gal(b1-3)[Fuc(a1-4)]GlcNAc
# Outline: as §1
# [3] = biological target: Fuc(a1-2)Gal(b1-3)[Fuc(a1-4)]GlcNAc(b1-3)[Gal(b1-4)GlcNAc(b1-6)]Gal(b1-4)Glc
# Outline: as §1
# [4] = biological target: Fuc(a1-2)Gal(b1-4)GlcNAc(b1-3)Gal(b1-4)GlcNAc(b1-2)Man(a1-3)[Fuc(a1-2)Gal(b1-4)GlcNAc(b1-3)Gal(b1-4)GlcNAc(b1-2)Man(a1-6)]Man(b1-4)GlcNAc(b1-4)GlcNAc
# Outline: as §1
# [5] = biological target: Fuc(a1-2)Gal(b1-4)[Fuc(a1-3)]GlcNAc(b1-3)Gal(b1-4)[Fuc(a1-3)]GlcNAc
# Outline: as §1
# [6] = biological target: Fuc(a1-2)[Gal(a1-3)]Gal(b1-4)GlcNAc(b1-2)Man(a1-3)[Fuc(a1-2)[Gal(a1-3)]Gal(b1-4)GlcNAc(b1-2)Man(a1-6)]Man(b1-4)GlcNAc(b1-4)GlcNAc
# Outline: as §1
# [7] = biological target: Fuc(a1-2)[Gal(a1-3)]Gal(b1-4)GlcNAc(b1-3)GalNAc
# Outline: as §1
# [8] = biological target: Fuc(a1-2)[GalNAc(a1-3)]Gal(b1-3)GlcNAc(b1-6)GalNAc
# Outline: as §1
# [9] = biological target: Fuc(a1-2)[GalNAc(a1-3)]Gal(b1-4)GlcNAc(b1-2)Man(a1-3)[Fuc(a1-2)[GalNAc(a1-3)]Gal(b1-4)GlcNAc(b1-2)Man(a1-6)]Man(b1-4)GlcNAc(b1-4)GlcNAc
# Outline: as §1
# [10] = biological target: Fuc(a1-2)[GalNAc(a1-3)]Gal(b1-4)GlcNAc(b1-3)Gal(b1-4)GlcNAc(b1-3)Gal(b1-4)GlcNAc
# Outline: as §1
# [11] = biological target: Fuc(a1-2)[GalNAc(b1-3)]Gal
# Outline: as §1
# [12] = biological target: Fuc(a1-3)[GalNAc(b1-4)]GlcNAc
# Outline: as §1
# [13] = biological target: Gal(a1-3)Gal(b1-4)GlcNAc(b1-2)Man
# Outline: as §1
# [14] = biological target: Gal(a1-3)Gal(b1-4)GlcNAc(b1-2)Man(a1-3)[Gal(a1-3)Gal(b1-4)GlcNAc(b1-2)Man(a1-6)]Man(b1-4)GlcNAc(b1-4)GlcNAc
# Outline: as §1
# [15] = biological target: Gal(a1-3)[Gal(a1-4)]Gal(b1-4)GlcNAc
# Outline: as §1
# [16] = biological target: Gal(a1-4)Gal(b1-4)Glc
# Outline: as §1
# [17] = biological target: Gal(b1-3)[Fuc(a1-4)]GlcNAc(b1-2)Man
# Outline: as §1
# [18] = biological target: Gal(b1-3)[Fuc(a1-4)]GlcNAc(b1-3)Gal(b1-3)[Fuc(a1-4)]GlcNAc
# Outline: as §1
# [19] = biological target: Gal(b1-4)GalNAc(a1-3)[Fuc(a1-2)]Gal(b1-4)GlcNAc
# Outline: as §1
# [20] = biological target: Gal(b1-4)GlcNAc(b1-2)Man
# Outline: as §1
# [21] = biological target: Gal(b1-4)GlcNAc(b1-6)GalNAc
# Outline: as §1
# [22] = biological target: Gal(b1-6)Gal
# Outline: as §1
# [23] = biological target: Gal3S(b1-3)GalNAc
# Outline: as §1
# [24] = biological target: Gal3S(b1-4)GlcNAc
# Outline: as §1
# [25] = biological target: Gal3S(b1-4)[Fuc(a1-3)]Glc6S
# Outline: as §1
# [26] = biological target: Gal3S(b1-4)[Fuc(a1-3)]GlcNAc
# Outline: as §1
# [27] = biological target: Gal4S6S(b1-4)GlcNAc
# Outline: as §1
# [28] = biological target: GalNAc(b1-4)GlcNAc(b1-2)Man
# Outline: as §1
# [29] = biological target: GalNAc(b1-4)GlcNAc6S
# Outline: as §1
# [30] = biological target: GlcNAc(b1-2)Man(a1-3)[GlcNAc(b1-4)][GlcNAc(b1-2)Man(a1-6)]Man(b1-4)GlcNAc(b1-4)[Fuc(a1-6)]GlcNAc
# Outline: as §1
# [31] = biological target: GlcNAc(b1-3)Fuc
# Outline: as §1
# [32] = biological target: GlcNAc(b1-3)Gal(b1-4)GlcNAc(b1-2)[GlcNAc(b1-3)Gal(b1-4)GlcNAc(b1-6)]Man(a1-6)[GlcNAc(b1-3)Gal(b1-4)GlcNAc(b1-2)Man(a1-3)]Man(b1-4)GlcNAc(b1-4)GlcNAc
# Outline: as §1
# [33] = biological target: GlcNAc(b1-3)[GlcNAc(b1-4)][GlcNAc(b1-6)]GlcNAc
# Outline: as §1
# [34] = biological target: GlcNAc(b1-4)GlcNAc(b1-4)GlcNAc
# Outline: as §1
# [35] = biological target: GlcNAc(b1-6)Gal(b1-4)GlcNAc
# Outline: as §1
# [36] = biological target: Man(a1-3)[Man(a1-6)]Man(b1-4)GlcNAc(b1-4)GlcNAc
# Outline: as §1
# [37] = biological target: Neu5Ac(a2-3)Gal(b1-3)GalNAc(b1-4)[Neu5Ac(a2-8)Neu5Ac(a2-3)]Gal(b1-4)Glc
# Outline: as §1
# [38] = biological target: Neu5Ac(a2-3)Gal(b1-3)GlcNAc
# Outline: as §1
# [39] = biological target: Neu5Ac(a2-3)Gal(b1-3)GlcNAc(b1-4)Gal(b1-4)Glc
# Outline: as §1
# [40] = biological target: Neu5Ac(a2-3)Gal(b1-3)[Fuc(a1-4)]GlcNAc(b1-3)Gal(b1-3)[Fuc(a1-4)]GlcNAc
# Outline: as §1
# [41] = biological target: Neu5Ac(a2-3)Gal(b1-3)[Fuc(a1-4)]GlcNAc(b1-3)Gal(b1-4)[Fuc(a1-3)]GlcNAc
# Outline: as §1
# [42] = biological target: Neu5Ac(a2-3)Gal(b1-4)[Fuc(a1-3)]GlcNAc(b1-3)GalNAc
# Outline: as §1
# [43] = biological target: Neu5Ac(a2-3)Gal(b1-4)[Fuc(a1-3)]GlcNAc(b1-6)[Gal(b1-3)]GalNAc
# Outline: as §1
# [44] = biological target: Neu5Ac(a2-6)Gal(b1-4)GlcNAc(b1-3)Gal(b1-4)[Fuc(a1-3)]GlcNAc(b1-3)Gal(b1-4)[Fuc(a1-3)]GlcNAc
# Outline: as §1
# [45] = biological target: Neu5Ac(a2-6)Gal(b1-4)GlcNAc(b1-6)[Gal(b1-3)]GalNAc
# Outline: as §1
# [46] = biological target: Neu5Gc(a2-3)Gal(b1-3)GlcNAc
# Outline: as §1
# [47] = biological target: Neu5Gc(a2-3)Gal(b1-4)Glc
# Outline: as §1
binder,measurement,setting,value
Blon0732mut (Bifidobacterium longum) (protein) MPTSEHKADDATRHLTLIPAPVTLEYTHGTALIGPLVTIEDADQSWETLPIEQLSDELRHRYGVTVLRRRTHGTVISLGLDSRLAHDEYTLDVSESEGIRVRGGGESGLRYGLQTLRQIIGQTSRAIPCLHIQDKPAFAVRAYSLDVTRGRVPTMEFLTWFVDQLALYKYNQFQLYVEHAFAFVELSEAWRGTDPLTAADITYLDEYCARRGIELVPSLATFGHMYMNLRTREHRGLGEFPEDADRPFSFIERMEHHTLNAADPKAHDFASRLIEEYAPLFRSKSFNIGGNETFDLGRGRSAQDAPEAGRDELYAGFVRDLCETLARHGRQPMLWADIALESPRTMDLLPGDITMLNWMYEPQIDESKIQTIATQGRRQFVCPAVRAWSRFFPDYAGAWLNTYHMALAGTKYDAEGMVVTDWGDYGHVNDPRLSVPGLCYGAQNAWNPIEIDAHEMNRRISALVYGDESGRIMDCLARIDSDGVSFPWDLAVQVLELEYGSGTGALNMDVAACMERSSGGKLTLDRTLGCDDARRRMLQWNRERIERRRDCDQVLRDCGDAFAGLDKGGLTAEFLSVMLDGQRLFNELGEELLALADGKDVGSGANRLAADLELWFERYRAQWLSVGRHAELARIAHVVWSLADILRRGAL,glycan array binding signal (z-score),[1],-1.26
same,glycan array binding signal (z-score),[2],0.087
same,glycan array binding signal (z-score),[3],-0.87
same,glycan array binding signal (z-score),[4],-0.325
same,glycan array binding signal (z-score),[5],0.489
same,glycan array binding signal (z-score),[6],-0.864
same,glycan array binding signal (z-score),[7],-0.533
same,glycan array binding signal (z-score),[8],-0.809
same,glycan array binding signal (z-score),[9],0.397
same,glycan array binding signal (z-score),[10],0.035
same,glycan array binding signal (z-score),[11],0.44
same,glycan array binding signal (z-score),[12],1.89
same,glycan array binding signal (z-score),[13],-0.505
same,glycan array binding signal (z-score),[14],0.086
same,glycan array binding signal (z-score),[15],5.9
same,glycan array binding signal (z-score),[16],2.6
same,glycan array binding signal (z-score),[17],-0.411
same,glycan array binding signal (z-score),[18],-0.751
same,glycan array binding signal (z-score),[19],0.345
same,glycan array binding signal (z-score),[20],1.31
same,glycan array binding signal (z-score),[21],0.168
same,glycan array binding signal (z-score),[22],-0.313
same,glycan array binding signal (z-score),[23],1.16
same,glycan array binding signal (z-score),[24],-0.019
same,glycan array binding signal (z-score),[25],4.3
same,glycan array binding signal (z-score),[26],3.42
same,glycan array binding signal (z-score),[27],2.26
same,glycan array binding signal (z-score),[28],0.028
same,glycan array binding signal (z-score),[29],-0.46
same,glycan array binding signal (z-score),[30],-0.15
same,glycan array binding signal (z-score),[31],-1.38
same,glycan array binding signal (z-score),[32],3.03
same,glycan array binding signal (z-score),[33],5.26
same,glycan array binding signal (z-score),[34],-0.223
same,glycan array binding signal (z-score),[35],0.074
same,glycan array binding signal (z-score),[36],-0.261
same,glycan array binding signal (z-score),[37],3.81
same,glycan array binding signal (z-score),[38],-0.428
same,glycan array binding signal (z-score),[39],0.176
same,glycan array binding signal (z-score),[40],-0.898
same,glycan array binding signal (z-score),[41],-0.002
same,glycan array binding signal (z-score),[42],2.5
same,glycan array binding signal (z-score),[43],0.262
same,glycan array binding signal (z-score),[44],2.6
same,glycan array binding signal (z-score),[45],0.982
same,glycan array binding signal (z-score),[46],-0.667
same,glycan array binding signal (z-score),[47],2.58
